Drawing on paper PMC11006913, this text covers binding signal for 40 sequences.

The target of the experiment is PITX2 (Homo sapiens, UniProt Q99697 72-157). Kind of experiment: PBM; 200 nM protein, PBS. Particulars: dsDNA, one strand shown.
As for AGGATTTA, the binding signal was 12.4 upbm affinity estimate (log intensity, higher = more binding, comparable within an allelic series).

As for AGGGATAG, the binding signal is 9.94 upbm affinity estimate (log intensity, higher = more binding, comparable within an allelic series).

In the case of TGACGCAA, the binding signal was 8.04 upbm affinity estimate (log intensity, higher = more binding, comparable within an allelic series).

Consider GGTCTTTA, for which the binding signal was 9.73 upbm affinity estimate (log intensity, higher = more binding, comparable within an allelic series).

Take AGCGATGC: the binding signal is 7.81 upbm affinity estimate (log intensity, higher = more binding, comparable within an allelic series).

With CACCGGGC, the binding signal is 7.98 upbm affinity estimate (log intensity, higher = more binding, comparable within an allelic series).

For CACTAGTG, the binding signal was 8.21 upbm affinity estimate (log intensity, higher = more binding, comparable within an allelic series).

Regarding GGATCCTA, the binding signal was 9.17 upbm affinity estimate (log intensity, higher = more binding, comparable within an allelic series).

Regarding AAGCCCTA, the binding signal is 10.4 upbm affinity estimate (log intensity, higher = more binding, comparable within an allelic series).

For the sequence CCATTCAC, the binding signal is 8.31 upbm affinity estimate (log intensity, higher = more binding, comparable within an allelic series).

For the sequence GCCTCACC, the binding signal was 8.04 upbm affinity estimate (log intensity, higher = more binding, comparable within an allelic series).

Regarding ATAAATCC, the binding signal was 12.3 upbm affinity estimate (log intensity, higher = more binding, comparable within an allelic series).

Consider AGGGCTTA, for which the binding signal is 12.3 upbm affinity estimate (log intensity, higher = more binding, comparable within an allelic series).

Regarding ATAGGCTC, the binding signal is 9.54 upbm affinity estimate (log intensity, higher = more binding, comparable within an allelic series).

Regarding GAACACGA, the binding signal was 8.02 upbm affinity estimate (log intensity, higher = more binding, comparable within an allelic series).

As to CCTACCAG, the binding signal is 8.01 upbm affinity estimate (log intensity, higher = more binding, comparable within an allelic series).

In the case of ACTTGATC, the binding signal was 10.2 upbm affinity estimate (log intensity, higher = more binding, comparable within an allelic series).

As to CGCCTGTC, the binding signal was 8.14 upbm affinity estimate (log intensity, higher = more binding, comparable within an allelic series).

With GGATTTAA, the binding signal is 12.5 upbm affinity estimate (log intensity, higher = more binding, comparable within an allelic series).

For the sequence GATGAGCC, the binding signal is 9.56 upbm affinity estimate (log intensity, higher = more binding, comparable within an allelic series).

As to CTAGCGAG, the binding signal was 8.11 upbm affinity estimate (log intensity, higher = more binding, comparable within an allelic series).

Regarding GACGCGAC, the binding signal is 7.93 upbm affinity estimate (log intensity, higher = more binding, comparable within an allelic series).

TATTAGCA: the binding signal was 10.1 upbm affinity estimate (log intensity, higher = more binding, comparable within an allelic series).

As to GTCCACTA, the binding signal is 7.94 upbm affinity estimate (log intensity, higher = more binding, comparable within an allelic series).

In the case of AAAGCCGA, the binding signal is 9.6 upbm affinity estimate (log intensity, higher = more binding, comparable within an allelic series).

Turning to CGGGCACA, the binding signal is 8 upbm affinity estimate (log intensity, higher = more binding, comparable within an allelic series).

Regarding CAGTTTCA, the binding signal is 7.95 upbm affinity estimate (log intensity, higher = more binding, comparable within an allelic series).

In the case of ACAATCCC, the binding signal was 10.3 upbm affinity estimate (log intensity, higher = more binding, comparable within an allelic series).

Take CACTCGCA: the binding signal is 8.08 upbm affinity estimate (log intensity, higher = more binding, comparable within an allelic series).

Take GCGGCGCC: the binding signal is 7.97 upbm affinity estimate (log intensity, higher = more binding, comparable within an allelic series).

On to CGTTGTCA, for which the binding signal was 8.02 upbm affinity estimate (log intensity, higher = more binding, comparable within an allelic series).

For the sequence CAACCATC, the binding signal is 8.24 upbm affinity estimate (log intensity, higher = more binding, comparable within an allelic series).

Turning to GTGCCAGA, the binding signal is 8.11 upbm affinity estimate (log intensity, higher = more binding, comparable within an allelic series).

With CAGTTCCG, the binding signal was 8.03 upbm affinity estimate (log intensity, higher = more binding, comparable within an allelic series).

With CTCCCCGA, the binding signal was 8.1 upbm affinity estimate (log intensity, higher = more binding, comparable within an allelic series).

Turning to GGAATAAA, the binding signal was 9.51 upbm affinity estimate (log intensity, higher = more binding, comparable within an allelic series).

Regarding ATTACAGA, the binding signal was 9.82 upbm affinity estimate (log intensity, higher = more binding, comparable within an allelic series).

For the sequence TCTTGGCA, the binding signal was 7.96 upbm affinity estimate (log intensity, higher = more binding, comparable within an allelic series).

Turning to ACGTTCCG, the binding signal is 7.96 upbm affinity estimate (log intensity, higher = more binding, comparable within an allelic series).

Consider ATCCTTAC, for which the binding signal was 9.47 upbm affinity estimate (log intensity, higher = more binding, comparable within an allelic series).
